# Results taken from PubChem BioAssay.
# “And” between values parts separate entries of the source, which are not always exact repeats. Equal entries are not always repeated. The source made the active and inactive calls.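 How the source made its calls, unless noted: active means normalized viability below 100% at a tested concentration; inactive means the rest.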
# How the values were obtained:
# [1] = Wnt pathway potentiators raising nuclear beta-catenin – imaging, WNT3A-conditioned medium, mouse C2C12, NPC library, primary screen (AID 1117326; in the data active means nuclear beta-catenin stimulation mostly above about 4.2%, no sharp cut-off; inactive means mostly below about 10%); conditions: stronger effect = higher value
# [2] = stimulators of insulin release from INS-1E, primary screen, cell-based, 5 mM glucose, NPC library (AID 1117329;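 active means compound raises insulin release from rat beta cells at 5 mM glucose, no numeric limit stated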); conditions: rat INS-1E insulin secretion, at 10 µM, stronger effect = higher value
# [3] = growth inhibition of GSK3B-pretreated HCT116 cells – cell-based, CellTiter-Glo, 0.2 to 20 µM (AID 1117336;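 active means compounds lowering colon cancer cell viability after pretreatment blocking the GSK3B kinase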); conditions: HCT116 viability after GSK3B inhibitor, at 20 µM, stronger effect = higher value
# [4] = inhibition of endothelial tube formation, primary screen, imaging, VEGF stimulated, CD31 staining, tube area, NPC library (AID 1117340;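 active means compound that reduces growth-factor-driven endothelial tube area in a mixed cell culture, no cutoff stated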); conditions: VEGF-stimulated ADSC/ECFC co-culture, at 10 µM, stronger effect = higher value
# [5] = GLP1 release stimulators, primary, NCI-H716, NPC library (AID 1117341;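 active means compound raises GLP1 secretion from the human gut endocrine cells, with no numeric limit stated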); conditions: NCI-H716 cells, at 10 µM, stronger effect = higher value
# [6] = HCT116 colon cancer cell growth inhibition, primary screen, CellTiter-Glo luminescence, NPC library (AID 1117342;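 active means compounds that lower survival of HCT116 colon cancer cells in the luminescence readout, no numeric limit stated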); conditions: at 20 µM (top of the series)
# [7] = reduced SW480 viability measured with CellTiter-Glo, NPC library, primary (AID 1117343;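 active means compounds that lower viability of the colon cancer cells in the luminescence readout, with no numeric limit stated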); conditions: CellTiter-Glo luminescence; at 20 µM (top of the series) unless noted
# [8] = NPC library primary testing for decreased DLD-1 cell viability via CellTiter-Glo (AID 1117346;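 active means compounds that lower survival of DLD-1 colon cancer cells in the luminescence readout, no cutoff given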); conditions: DLD-1 viability, CellTiter-Glo luminescence; at 20 µM (top of the series)
# [9] = EMT-state selective cytotoxicity in co-culture – imaging, PC-3E GFP, TEM4-18 mCherry, primary screen (AID 1345086;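 active means compounds killing one labelled cell type while sparing the other, by normalised counts and ratio limits, not self-fluorescent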;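 further: cells exposed to compound for 72 h before imaging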;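 on red/green cell ratio (normalised): normalised mesenchymal count divided by normalised epithelial count so high means epithelial killing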); conditions: PC-3E GFP / TEM4-18 mCherry co-culture, imaging cell counts, at 1 µM
# [10] = viability loss with induced miR-34 in A549 – imaging, A549 dox-inducible miR-34, nuclei and caspase counts, primary screen (AID 1347080;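 active means compounds whose cell count with miR-34 switched on is under 0.7 times the count with it off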); conditions: A549 miR-34 inducible, Hoechst nuclei count, 48 h
# [11] = MELAS cybrid and Rieske KO viability enhancers – cell-based, MELAS cybrids, Rieske KO mouse fibroblasts, CellTiter-Glo, primary screen (AID 1508586;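 active means mean z-score across replicates of 1.96 or higher in either the MELAS or the Rieske mutant cell line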;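 further: z relative to plate mean and SD of compound and empty wells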); conditions: low glucose
# [12] = drug combination growth inhibition, ovarian cancer – cell-based, oncology-focused library, rucaparib conditional, profiling panel (AID 1508598); conditions: patient-derived ovarian cancer cells, CellTiter-Glo viability, 144 h, stronger effect = lower value
# [13] = target: NAD(+) hydrolase SARM1 (Homo sapiens) (UniProt Q6SZW1); experiment: blocking NAD cleavage by SARM1 SAM-TIR – cell lysate, NAD-Glo luminescence (AID 1508614;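 active means compound whose remaining NAD level is above about 45 nM, limit read from the data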); conditions: SAM-TIR HEK293T lysate NADase, at 1 µM, stronger effect = higher value
# [14] = growth inhibition, single agent or in combination, cell-based, chromothripsis tumors, cisplatin or BGB combos (AID 1671449; in the data active means inhibition above about 80%;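 further: cells exposed for 96 hours; 0% = vehicle DMSO and 100% = killing by high DMSO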); conditions: LFS_MB_P medulloblastoma cells
# [15] = growth inhibition, single agent and combos, cell-based, chromothripsis tumors, cisplatin or BGB combos (AID 1671450; in the data active means inhibition above about 80%;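 further: cells exposed to compound for four days; 0% = vehicle DMSO and 100% = cell killing by high DMSO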); conditions: HDN33 neuroblastoma cells, stronger effect = higher value
# [16] = growth inhibition, single agents and combos, ICB984, cell-based, cisplatin or BGB combos, synergistic combos for chromothripsis tumors (AID 1671451; call rule not given here;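 further: cells exposed for 96 hours before readout; 0% = vehicle DMSO and 100% = killing by high DMSO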); conditions: ICB984 medulloblastoma cells, drug combinations, stronger effect = higher value
# [17] = growth inhibition, single agents and combos, HTB85, cell-based, BGB or cisplatin IC20 combos, synergistic combos for chromothripsis tumors (AID 1671453; in the data active means inhibition above about 80%;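 further: cells exposed for 96 hours before readout; 0% = vehicle DMSO and 100% = high DMSO killing control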); conditions: HTB85 osteosarcoma cells, drug combinations, stronger effect = higher value
# [18] = growth inhibition, MDA-MB-436, cell-based, BGB or cisplatin combos, synergistic combos for chromothripsis tumors (AID 1671458; call rule not given here;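 further: cells exposed for 96 hours; 0% = vehicle DMSO and 100% = killing by high DMSO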); conditions: MDA-MB-436 breast carcinoma growth inhibition, drug combinations, stronger effect = higher value
# NAD(+) hydrolase SARM1 (Homo sapiens), sequence (Q6SZW1 whole entry, looked up): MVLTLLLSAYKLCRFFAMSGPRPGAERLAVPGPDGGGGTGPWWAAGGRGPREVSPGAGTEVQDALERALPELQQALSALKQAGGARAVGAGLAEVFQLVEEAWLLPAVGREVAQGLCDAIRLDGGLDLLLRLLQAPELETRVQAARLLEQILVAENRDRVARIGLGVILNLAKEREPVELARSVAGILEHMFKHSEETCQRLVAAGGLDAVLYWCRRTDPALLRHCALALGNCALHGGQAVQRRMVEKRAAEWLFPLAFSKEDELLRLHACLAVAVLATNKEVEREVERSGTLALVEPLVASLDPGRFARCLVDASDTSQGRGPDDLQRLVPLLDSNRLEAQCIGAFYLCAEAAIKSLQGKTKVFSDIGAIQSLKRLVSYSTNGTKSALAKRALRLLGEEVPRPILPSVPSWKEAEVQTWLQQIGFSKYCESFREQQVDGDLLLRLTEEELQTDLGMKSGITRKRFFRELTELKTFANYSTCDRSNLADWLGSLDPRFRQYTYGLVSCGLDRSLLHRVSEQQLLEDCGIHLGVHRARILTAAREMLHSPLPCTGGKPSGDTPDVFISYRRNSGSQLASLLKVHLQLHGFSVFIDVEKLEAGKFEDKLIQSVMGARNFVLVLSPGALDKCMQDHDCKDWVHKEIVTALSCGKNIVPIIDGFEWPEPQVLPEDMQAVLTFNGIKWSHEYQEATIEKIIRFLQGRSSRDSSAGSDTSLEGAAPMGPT
structure (smiles),measurement,setting,value
O=C(CCCCCCC(=O)Nc1ccccc1)NO,nuclear beta-catenin stimulation,[1]; at 10 µM,7.6% (inactive)
same,nuclear beta-catenin stimulation,"[1]; stimulation, at 2 µM",7.1%
same,insulin secretion stimulation,[2],-1.2% (inactive)
same,viability decrease,[3],53.5% (active)
same,tube area decrease,[4],103% (active)
same,GLP1 secretion stimulation,[5],0.5% (inactive)
same,inhibition of viability,[6],108% (active)
same,viability decrease (inhibition),[7],110% (active)
same,viability decrease (inhibition),[8],58% (active)
same,red/green cell ratio (normalised),"[9]; actives lie on both sides, counts scaled to control wells, 1 = unselective",1.29 (inactive)
same,normalised cell number,[9]; measured here: epithelial PC-3E GFP cell survival,0.33
same,normalised cell number,[9]; measured here: mesenchymal TEM4-18 mCherry cell survival,0.42
same,fold change,"[10]; stronger effect = lower value, cell number ratio, induced over uninduced",1.09 (inactive) and 1.01 (inactive) and 0.979 (inactive)
same,fold change,[10]; measured here: relative caspase fold change +Dox/-Dox,0.756 and 1.04 and 1.07
same,cell count,"[10]; measured here: total cells with miR-34 induction, stronger effect = lower value",1690 and 5020 and 1390
same,cell count,[10]; measured here: total cells without miR-34 induction,1540 and 4980 and 1420
same,z-score,"[11]; MELAS cybrid survival, CellTiter-Glo 48 h, stronger effect = higher value",0.575 (inactive) and -2.2 (inactive)
same,z-score,"[11]; Rieske KO mouse fibroblast survival, CellTiter-Glo 72 h",0.979 and -1.4
same,viability,"[12]; at 0.000305 µM, OCI-C5x cells, with rucaparib 10 µM, 100% = cells with rucaparib alone",108% (inactive)
same,viability,"[12]; at 0.000305 µM, OCI-C5x cells, without rucaparib",108% (inactive)
same,viability,"[12]; at 0.000305 µM, OCI-P5x cells, with rucaparib 20 µM, 100% = cells with rucaparib alone",87.7% (active)
same,viability,"[12]; at 0.000305 µM, OCI-P5x cells, without rucaparib",91.8% (active)
same,viability,"[12]; at 0.00122 µM, OCI-C5x cells, with rucaparib 10 µM, 100% = cells with rucaparib alone",112% (inactive)
same,viability,"[12]; at 0.00122 µM, OCI-C5x cells, without rucaparib",106% (inactive)
same,viability,"[12]; at 0.00122 µM, OCI-P5x cells, with rucaparib 20 µM, 100% = cells with rucaparib alone",83% (active)
same,viability,"[12]; at 0.00122 µM, OCI-P5x cells, without rucaparib",97.1% (active)
same,viability,"[12]; at 0.00488 µM, OCI-C5x cells, with rucaparib 10 µM, 100% = cells with rucaparib alone",113% (inactive)
same,viability,"[12]; at 0.00488 µM, OCI-C5x cells, without rucaparib",110% (inactive)
same,viability,"[12]; at 0.00488 µM, OCI-P5x cells, with rucaparib 20 µM, 100% = cells with rucaparib alone",109% (inactive)
same,viability,"[12]; at 0.00488 µM, OCI-P5x cells, without rucaparib",96.9% (active)
same,viability,"[12]; at 0.0195 µM, OCI-C5x cells, with rucaparib 10 µM, 100% = cells with rucaparib alone",111% (inactive)
same,viability,"[12]; at 0.0195 µM, OCI-C5x cells, without rucaparib",114% (inactive)
same,viability,"[12]; at 0.0195 µM, OCI-P5x cells, with rucaparib 20 µM, 100% = cells with rucaparib alone",112% (inactive)
same,viability,"[12]; at 0.0195 µM, OCI-P5x cells, without rucaparib",93.3% (active)
same,viability,"[12]; at 0.0781 µM, OCI-C5x cells, with rucaparib 10 µM, 100% = cells with rucaparib alone",110% (inactive)
same,viability,"[12]; at 0.0781 µM, OCI-C5x cells, without rucaparib",108% (inactive)
same,viability,"[12]; at 0.0781 µM, OCI-P5x cells, with rucaparib 20 µM, 100% = cells with rucaparib alone",96.2% (active)
same,viability,"[12]; at 0.0781 µM, OCI-P5x cells, without rucaparib",83% (active)
same,viability,"[12]; at 0.313 µM, OCI-C5x cells, with rucaparib 10 µM, 100% = cells with rucaparib alone",57.7% (active)
same,viability,"[12]; at 0.313 µM, OCI-C5x cells, without rucaparib",57.4% (active)
same,viability,"[12]; at 0.313 µM, OCI-P5x cells, with rucaparib 20 µM, 100% = cells with rucaparib alone",61.2% (active)
same,viability,"[12]; at 0.313 µM, OCI-P5x cells, without rucaparib",46.1% (active)
same,viability,"[12]; at 1.25 µM, OCI-C5x cells, with rucaparib 10 µM, 100% = cells with rucaparib alone",73.9% (active)
same,viability,"[12]; at 1.25 µM, OCI-C5x cells, without rucaparib",52.8% (active)
same,viability,"[12]; at 1.25 µM, OCI-P5x cells, with rucaparib 20 µM, 100% = cells with rucaparib alone",65.9% (active)
same,viability,"[12]; at 1.25 µM, OCI-P5x cells, without rucaparib",55.9% (active)
same,viability,"[12]; at 5 µM, OCI-C5x cells, with rucaparib 10 µM, 100% = cells with rucaparib alone",8.43% (active)
same,viability,"[12]; at 5 µM, OCI-C5x cells, without rucaparib",7.74% (active)
same,viability,"[12]; at 5 µM, OCI-P5x cells, with rucaparib 20 µM, 100% = cells with rucaparib alone",8.03% (active)
same,viability,"[12]; at 5 µM, OCI-P5x cells, without rucaparib",14.8% (active)
same,remaining NAD,[13],10 nM (inactive)
same,inhibition,"[14]; at 0.5 µM, stronger effect = higher value",76.8% (inactive)
same,inhibition,"[14]; measured here: combination with BGB IC20, at 0.005 µM",-24%
same,inhibition,"[14]; measured here: combination with BGB IC40, at 0.005 µM",-25.1%
same,inhibition,"[14]; measured here: combination with BGB IC40, at 0.05 µM",-21.7%
same,inhibition,"[14]; measured here: combination with cisplatin, at 0.5 µM, stronger effect = higher value",48.5%
same,inhibition,"[14]; measured here: combination with cisplatin, at 5 µM, stronger effect = higher value",107%
same,inhibition,"[15]; BGB combo, at 5 µM",92.3%
same,inhibition,[15]; at 0.5 µM,20.4% (inactive)
same,inhibition,"[15]; cisplatin combo, at 5 µM",98%
same,inhibition,"[15]; measured here: with BGB IC20 combination, at 0.5 µM",5.45%
same,inhibition,"[15]; measured here: with cisplatin IC20 combination, at 0.5 µM",18.5%
same,inhibition,"[15]; single agent, at 5 µM",96.3%
same,inhibition,"[16]; BGB IC20 combo, at 0.005 µM",-9.97%
same,inhibition,"[16]; BGB IC40 combo, at 0.005 µM",-34%
same,inhibition,"[16]; BGB IC40 combo, at 0.05 µM",71.5%
same,inhibition,[16]; at 0.5 µM,-21.1% (inactive)
same,inhibition,"[16]; cisplatin combo, at 0.05 µM",70.7%
same,inhibition,"[16]; cisplatin combo, at 0.5 µM",-19.8%
same,inhibition,"[16]; cisplatin combo, at 5 µM",-86.6%
same,inhibition,"[16]; measured here: 5 uM single agent, at 5 µM",-52.1%
same,inhibition,[17]; at 0.5 µM,1.09% (inactive)
same,inhibition,"[17]; measured here: with BGB IC20, at 0.5 µM",-18.4%
same,inhibition,"[17]; measured here: with BGB IC20, at 5 µM",80.9%
same,inhibition,"[17]; measured here: with cisplatin IC20, at 0.5 µM",21.1%
same,inhibition,"[17]; measured here: with cisplatin IC20, at 5 µM",89.9%
same,inhibition,"[17]; single agent, at 5 µM",87.5%
same,inhibition,[18]; at 0.5 µM,-18.9% (inactive)
same,inhibition,"[18]; measured here: BGB combination, at 0.5 µM",-38.5%
same,inhibition,"[18]; measured here: BGB combination, at 5 µM",32%
same,inhibition,"[18]; measured here: cisplatin combination, at 0.5 µM",-20.9%
same,inhibition,"[18]; measured here: cisplatin combination, at 5 µM",36.6%
